# The full ranking holds about 2,900 compounds; the median of “NF-kB SEAP reporter activity, fold change vs agonist alone” is about 0.99, and the highest 2% start at about 2.6. What follows is part of a selection rich in the highest values, with near analogues and random picks from the rest.
# Legend:
# RAW-Dual [1] = assay: NF-kB SEAP reporter activity, fold change vs agonist alone; higher = enhanced NF-kB activity
# In short: (§1)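 Reporter activity is given as fold change relative to agonist-alone wells. To measure it, 50 nL of library stock was pin-tooled onto RAW-Dual macrophages (50,000 cells/well, DMEM, 384-well plates), a PRR agonist followed 1 h later, and cells stayed at 37 °C, 5% CO2. Twenty hours on, supernatant was assayed for IRF (QuantiLuc luminescence) and NF-κB (QuantiBlue, 620 nm absorbance), and wells under 70% of agonist-control IncuCyte confluency in both mask sets were marked cytotoxic.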
# RAW-Dual [2] = assay: NF-kB SEAP reporter activity, fold change vs agonist alone; cytotoxicity flag (confluency mask): not cytotoxic; higher = enhanced NF-kB activity
# In short: as §1
# RAW-Dual [3] = assay: NF-kB SEAP reporter activity, fold change vs agonist alone; cytotoxicity flag (confluency mask): cytotoxic (confluency <70% of control); higher = enhanced NF-kB activity
# In short: as §1
# [4] = library stock concentration (final ~1000-fold dilution): 10 mM, cytotoxicity flag (confluency mask): not cytotoxic, agonist: Imiquimod (TLR7) […]
# [5] = library stock concentration (final ~1000-fold dilution): 10 mM, cytotoxicity flag (confluency mask): not cytotoxic, agonist: MPLA (TLR4) […]
# [6] = agonist: ODN 1826 (TLR9) 0.5 ug/mL
# [7] = agonist: Pam2CSK4 (TLR2/6) 0.1 ug/mL
# [8] = agonist: Pam3CSK4 (TLR2/1) 0.1 ug/mL
# [9] = library stock concentration (final ~1000-fold dilution): 10 mM, cytotoxicity flag (confluency mask): cytotoxic (confluency <70% of control), agonist: Imiquimod (TLR7) […]
# [10] = library stock concentration (final ~1000-fold dilution): 10 mM, cytotoxicity flag (confluency mask): cytotoxic (confluency <70% of control), agonist: MPLA (TLR4) […]
compound,measurement,setting,value
CCOC(=O)/C=C/c1ccc(O)c(OC)c1,NF-kB SEAP reporter activity,RAW-Dual [1]; [4],1.08
same,NF-kB SEAP reporter activity,RAW-Dual [1]; [5],1.2
CCOC(=O)/C=C/c1ccc(O)c(OC)c1 (library stock concentration (final ~1000-fold dilution): 10 mM),NF-kB SEAP reporter activity,RAW-Dual [2]; agonist: LPS (TLR4) 0.1 ug/mL,0.998
same,NF-kB SEAP reporter activity,RAW-Dual [2]; [6],1.03
same,NF-kB SEAP reporter activity,RAW-Dual [2]; [7],0.959
same,NF-kB SEAP reporter activity,RAW-Dual [2]; [8],1.07
COc1ncc(-c2ccc3nccc(-c4ccnnc4)c3c2)cc1NS(=O)(=O)c1ccc(F)cc1F (library stock concentration (final ~1000-fold dilution): 10 mM),NF-kB SEAP reporter activity,RAW-Dual [2]; agonist: LPS (TLR4) 0.1 ug/mL,6.18
same,NF-kB SEAP reporter activity,RAW-Dual [2]; [6],0.959
same,NF-kB SEAP reporter activity,RAW-Dual [2]; [7],2.26
same,NF-kB SEAP reporter activity,RAW-Dual [2]; [8],0.801
COc1cc2nccc(Oc3ccc(NC(=O)Nc4ccc(F)cc4F)c(F)c3)c2cc1OC (library stock concentration (final ~1000-fold dilution): 10 mM),NF-kB SEAP reporter activity,RAW-Dual [3]; agonist: LPS (TLR4) 0.1 ug/mL,0.806
same,NF-kB SEAP reporter activity,RAW-Dual [3]; [6],0.587
same,NF-kB SEAP reporter activity,RAW-Dual [3]; [7],0.463
same,NF-kB SEAP reporter activity,RAW-Dual [3]; [8],0.717
COc1ncc(-c2ccc3nccc(-c4ccnnc4)c3c2)cc1NS(=O)(=O)c1ccc(F)cc1F,NF-kB SEAP reporter activity,RAW-Dual [1]; [4],0.912
same,NF-kB SEAP reporter activity,RAW-Dual [1]; [5],0.957
COc1cc2nccc(Oc3ccc(NC(=O)Nc4ccc(F)cc4F)c(F)c3)c2cc1OC,NF-kB SEAP reporter activity,RAW-Dual [1]; [9],0.799
same,NF-kB SEAP reporter activity,RAW-Dual [1]; [10],0.975
CC1CNCCCN1S(=O)(=O)c1cccc2cncc(F)c12.Cl.O.O (centres undefined),NF-kB SEAP reporter activity,RAW-Dual [1]; [4],1.01
same,NF-kB SEAP reporter activity,RAW-Dual [1]; [5],1.08
CC1CNCCCN1S(=O)(=O)c1cccc2cncc(F)c12.Cl.O.O (centres undefined) (library stock concentration (final ~1000-fold dilution): 10 mM),NF-kB SEAP reporter activity,RAW-Dual [2]; agonist: LPS (TLR4) 0.1 ug/mL,1.11
same,NF-kB SEAP reporter activity,RAW-Dual [2]; [6],0.99
same,NF-kB SEAP reporter activity,RAW-Dual [2]; [7],1.27
same,NF-kB SEAP reporter activity,RAW-Dual [2]; [8],1.5
COC(=O)NC(C(=O)N1CCCC1c1ncc(-c2ccc(-c3ccc(-c4cnc(C5CCCN5C(=O)C(NC(=O)OC)C(C)C)[nH]4)cc3)cc2)[nH]1)C(C)C.Cl.Cl (centres undefined),NF-kB SEAP reporter activity,RAW-Dual [1]; [5],1.76
COC(=O)NC(C(=O)N1CCCC1c1ncc(-c2ccc(-c3ccc(-c4cnc(C5CCCN5C(=O)C(NC(=O)OC)C(C)C)[nH]4)cc3)cc2)[nH]1)C(C)C.Cl.Cl (centres undefined) (library stock concentration (final ~1000-fold dilution): 10 mM),NF-kB SEAP reporter activity,RAW-Dual [2]; agonist: LPS (TLR4) 0.1 ug/mL,1.85
same,NF-kB SEAP reporter activity,RAW-Dual [2]; [6],0.91
same,NF-kB SEAP reporter activity,RAW-Dual [2]; [7],1.02
same,NF-kB SEAP reporter activity,RAW-Dual [2]; [8],0.606
CC(C)CN(CC(O)C(Cc1ccccc1)NC(=O)OC1CCOC1)S(=O)(=O)c1ccc(N)cc1 (centres undefined),NF-kB SEAP reporter activity,RAW-Dual [1]; [4],1.3
same,NF-kB SEAP reporter activity,RAW-Dual [1]; [5],1.6
CC(C)CN(CC(O)C(Cc1ccccc1)NC(=O)OC1CCOC1)S(=O)(=O)c1ccc(N)cc1 (centres undefined) (library stock concentration (final ~1000-fold dilution): 10 mM),NF-kB SEAP reporter activity,RAW-Dual [2]; agonist: LPS (TLR4) 0.1 ug/mL,1.41
same,NF-kB SEAP reporter activity,RAW-Dual [2]; [6],1.74
same,NF-kB SEAP reporter activity,RAW-Dual [2]; [7],1.45
same,NF-kB SEAP reporter activity,RAW-Dual [2]; [8],1.32
CC1CCOC2Cn3cc(C(=O)NCc4ccc(F)cc4F)c(=O)c(O)c3C(=O)N12 (centres undefined),NF-kB SEAP reporter activity,"RAW-Dual [1]; library stock concentration (final ~1000-fold dilution): 2 mM, cytotoxicity flag (confluency mask): not cytotoxic, agonist: MPLA (TLR4) […]",0.994
same,NF-kB SEAP reporter activity,RAW-Dual [1]; [4],1.18
same,NF-kB SEAP reporter activity,RAW-Dual [1]; [5],0.999
CC1CCOC2Cn3cc(C(=O)NCc4ccc(F)cc4F)c(=O)c(O)c3C(=O)N12 (centres undefined) (library stock concentration (final ~1000-fold dilution): 2 mM),NF-kB SEAP reporter activity,RAW-Dual [2]; agonist: LPS (TLR4) 0.1 ug/mL,1.23
same,NF-kB SEAP reporter activity,RAW-Dual [2]; [6],0.967
same,NF-kB SEAP reporter activity,RAW-Dual [2]; [7],0.958
same,NF-kB SEAP reporter activity,RAW-Dual [2]; [8],0.873
CC1CCOC2Cn3cc(C(=O)NCc4ccc(F)cc4F)c(=O)c(O)c3C(=O)N12 (centres undefined) (library stock concentration (final ~1000-fold dilution): 10 mM),NF-kB SEAP reporter activity,RAW-Dual [2]; agonist: LPS (TLR4) 0.1 ug/mL,0.989
same,NF-kB SEAP reporter activity,RAW-Dual [2]; [6],0.999
same,NF-kB SEAP reporter activity,RAW-Dual [2]; [7],1.09
same,NF-kB SEAP reporter activity,RAW-Dual [2]; [8],0.921
CCOC(=O)C(CCc1ccccc1)NC1CCc2ccccc2N(CC(=O)O)C1=O.Cl (centres undefined),NF-kB SEAP reporter activity,RAW-Dual [1]; [4],0.99
same,NF-kB SEAP reporter activity,RAW-Dual [1]; [5],0.958
CCOC(=O)C(CCc1ccccc1)NC1CCc2ccccc2N(CC(=O)O)C1=O.Cl (centres undefined) (library stock concentration (final ~1000-fold dilution): 10 mM),NF-kB SEAP reporter activity,RAW-Dual [2]; agonist: LPS (TLR4) 0.1 ug/mL,0.997
same,NF-kB SEAP reporter activity,RAW-Dual [2]; [6],0.98
same,NF-kB SEAP reporter activity,RAW-Dual [2]; [7],1.03
same,NF-kB SEAP reporter activity,RAW-Dual [2]; [8],0.994
CC(C(=O)O)c1ccc(C(=O)c2cccs2)cc1 (centres undefined) (library stock concentration (final ~1000-fold dilution): 10 mM),NF-kB SEAP reporter activity,RAW-Dual [2]; agonist: LPS (TLR4) 0.1 ug/mL,1.19
same,NF-kB SEAP reporter activity,RAW-Dual [2]; [6],0.999
same,NF-kB SEAP reporter activity,RAW-Dual [2]; [7],1.06
same,NF-kB SEAP reporter activity,RAW-Dual [2]; [8],1.07
CC(C(=O)O)c1ccc(C(=O)c2cccs2)cc1 (centres undefined),NF-kB SEAP reporter activity,RAW-Dual [1]; [4],0.601
same,NF-kB SEAP reporter activity,RAW-Dual [1]; [5],0.825
COC(=O)Nc1nc2ccc(C(=O)c3cccs3)cc2[nH]1,NF-kB SEAP reporter activity,RAW-Dual [1]; [9],2.68
same,NF-kB SEAP reporter activity,RAW-Dual [1]; [10],2.1
COC(=O)Nc1nc2ccc(C(=O)c3cccs3)cc2[nH]1 (library stock concentration (final ~1000-fold dilution): 10 mM),NF-kB SEAP reporter activity,RAW-Dual [3]; agonist: LPS (TLR4) 0.1 ug/mL,2.52
same,NF-kB SEAP reporter activity,RAW-Dual [3]; [6],3.14
same,NF-kB SEAP reporter activity,RAW-Dual [3]; [7],1.85
same,NF-kB SEAP reporter activity,RAW-Dual [3]; [8],1.76
CCCS(=O)c1ccc2nc(NC(=O)OC)[nH]c2c1 (centres undefined),NF-kB SEAP reporter activity,RAW-Dual [1]; [4],1.04
same,NF-kB SEAP reporter activity,RAW-Dual [1]; [5],0.808
CCCS(=O)c1ccc2nc(NC(=O)OC)[nH]c2c1 (centres undefined) (library stock concentration (final ~1000-fold dilution): 10 mM),NF-kB SEAP reporter activity,RAW-Dual [2]; agonist: LPS (TLR4) 0.1 ug/mL,1.06
same,NF-kB SEAP reporter activity,RAW-Dual [2]; [6],0.948
same,NF-kB SEAP reporter activity,RAW-Dual [2]; [7],1.05
same,NF-kB SEAP reporter activity,RAW-Dual [2]; [8],1.09
CCCS(=O)(=O)NC1CC(N(C)c2ncnc3[nH]ccc23)C1 (centres undefined),NF-kB SEAP reporter activity,RAW-Dual [1]; [4],0.73
same,NF-kB SEAP reporter activity,RAW-Dual [1]; [5],0.764
CCCS(=O)(=O)NC1CC(N(C)c2ncnc3[nH]ccc23)C1 (centres undefined) (library stock concentration (final ~1000-fold dilution): 10 mM),NF-kB SEAP reporter activity,RAW-Dual [2]; agonist: LPS (TLR4) 0.1 ug/mL,0.584
same,NF-kB SEAP reporter activity,RAW-Dual [2]; [6],0.746
same,NF-kB SEAP reporter activity,RAW-Dual [2]; [7],0.786
same,NF-kB SEAP reporter activity,RAW-Dual [2]; [8],0.875
Cl.O=C1c2cccc3c2C(CCC3)CN1C1CN2CCC1CC2 (centres undefined),NF-kB SEAP reporter activity,"RAW-Dual [1]; library stock concentration (final ~1000-fold dilution): 10 mM water, cytotoxicity flag (confluency mask): not cytotoxic, agonist: Imiquimod (TLR7) […]",0.577
same,NF-kB SEAP reporter activity,"RAW-Dual [1]; library stock concentration (final ~1000-fold dilution): 10 mM water, cytotoxicity flag (confluency mask): not cytotoxic, agonist: MPLA (TLR4) […]",0.711
Cl.O=C1c2cccc3c2C(CCC3)CN1C1CN2CCC1CC2 (centres undefined) (library stock concentration (final ~1000-fold dilution): 10 mM water),NF-kB SEAP reporter activity,RAW-Dual [2]; agonist: LPS (TLR4) 0.1 ug/mL,0.985
same,NF-kB SEAP reporter activity,RAW-Dual [2]; [6],0.593
same,NF-kB SEAP reporter activity,RAW-Dual [2]; [7],0.966
same,NF-kB SEAP reporter activity,RAW-Dual [2]; [8],0.917
CCN(CC)CCNC(=O)c1c(C)[nH]c(/C=C2\C(=O)Nc3ccc(F)cc32)c1C.O=C(O)CC(O)C(=O)O,NF-kB SEAP reporter activity,RAW-Dual [1]; [4],0.892
same,NF-kB SEAP reporter activity,RAW-Dual [1]; [5],0.292
